This excerpt belongs to a sample that is enriched for hits.
TbREL1 primary = TbREL1 RNA ligase inhibitors, primary screen, biochemical, FRET fluorescence. 89,000 compounds, 0.49% hits. RNA-editing ligase 1, mitochondrial (Trypanosoma brucei brucei), P86926. AID 1117264, 2014. inhibition, % at 9.66 µM. TbREL1 RNA ligation;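 active means inhibition above the mean inhibition across all screened compounds plus 3 SD, cut at about 11% in these data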;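 further: 0% = plate median of test wells and 100% = NSC42067 control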
Target sequence (P86926 whole entry, looked up): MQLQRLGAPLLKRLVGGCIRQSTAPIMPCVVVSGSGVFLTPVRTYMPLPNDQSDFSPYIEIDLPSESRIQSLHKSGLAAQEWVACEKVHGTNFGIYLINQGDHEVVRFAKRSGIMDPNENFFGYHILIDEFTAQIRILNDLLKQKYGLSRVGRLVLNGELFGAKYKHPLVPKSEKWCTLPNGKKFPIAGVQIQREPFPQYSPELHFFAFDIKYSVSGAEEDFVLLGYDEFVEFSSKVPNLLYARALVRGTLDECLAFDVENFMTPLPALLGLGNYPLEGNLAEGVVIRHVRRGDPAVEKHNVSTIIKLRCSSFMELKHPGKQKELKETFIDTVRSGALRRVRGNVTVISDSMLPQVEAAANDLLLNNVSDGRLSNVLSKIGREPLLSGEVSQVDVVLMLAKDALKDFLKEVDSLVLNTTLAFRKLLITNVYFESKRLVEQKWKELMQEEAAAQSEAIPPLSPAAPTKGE
TbREL1 confirm = TbREL1 RNA ligase inhibitors, confirmation, biochemical, FRET fluorescence, triplicate. shares compounds with TbREL1 primary. inhibition, % at 9.66 µM. TbREL1 RNA ligation. AID 1117282, 2014. 390 compounds, 37% hits;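 active means mean inhibition across replicates above a set limit taken from the earlier primary screen, cut at about 11% in these data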;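 further: 0% = REL1 with substrate and DMSO and 100% = REL1 plus control inhibitor NSC42067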
Starred values were filed as active, the others as inactive; ! = a repeat was not active.

SMILES | TbREL1 primary | others
COC(=O)C1=C(C)N(Cc2ccc(C(F)(F)F)cc2)C(=NCc2ccc3c(c2)OCO3)NC1c1ccccc1C(F)(F)F (centres undefined) | 17* | TbREL1 confirm=22*
CCOc1cc(NC(=O)CCl)c(OCC)cc1NC(=O)CCl | 12* | TbREL1 confirm=6
CC(COc1ccc(C#N)cc1)CN1CCC(C(O)(c2ccccc2)c2ccccc2)CC1 (centres undefined) | 6
CCCOc1ccc(C(F)(F)F)cc1NC(=O)CN1C(=O)C(=O)N(CC)C1=O | 0
Cc1c(Cl)c(-c2n[nH]c(=S)n2-c2ccccc2)nn1C | -5
COc1ccccc1NS(=O)(=O)c1cccc(C(=O)NNC(=O)c2ccc(NC(C)=O)cc2)c1 | 16* | TbREL1 confirm=1
COC(=O)C1=C(C)N(Cc2ccc(C(F)(F)F)cc2)C(=NCc2ccc(OC)cc2)NC1c1ccccc1C(F)(F)F (centres undefined) | 17* | TbREL1 confirm=14*
CCN1C(=O)N[C@@H](c2cccc(C(F)(F)F)c2)C(C(=O)OC)=C1C | 1
O=C(NCc1ccccc1)O[C@H]1CC[C@@]23CCCN2C(=O)CCC[C@H]3C1 | 4
COc1cc([N+](=O)[O-])cc2cc(C(=O)N3CCN=C3c3ccccc3)c(=O)oc12 | 11* | TbREL1 confirm=3
Cc1ccc2nc(N(CCCN(C)C)C(=O)c3ccc(S(=O)(=O)N4CCc5ccccc5C4)cc3)sc2c1 | 0
Cc1ccc(-c2c[n+](Cc3ccc(Cl)c(Cl)c3)c3n2CCC3)cc1 | 13* | TbREL1 confirm=8
COC(=O)C1=C(C)N(Cc2ccc(C(F)(F)F)cc2)C(=NCC2CC2)NC1c1ccccc1C(F)(F)F (centres undefined) | 14* | TbREL1 confirm=16*
Cc1ccc(-c2cc(-c3nnc(SCC(=O)Nc4ccccc4-c4ccccc4)n3N)[nH]n2)cc1 | 4
CCOC(=O)c1cc2c(C)n(-c3ccc(N(C)C)cc3)c(C)c2cc(C(=O)OCC)c1=O | -1
O=C(Cn1c(=O)oc2ccccc21)c1ccccc1 | 2
O=C(CN1C(=O)c2ccc([N+](=O)[O-])cc2C1=O)NCc1ccco1 | 12* | TbREL1 confirm=2
O=C(NCCc1ccc(Cl)cc1)c1ccc2c(c1)ncn2C1CCCCC1 | -2
O=C1CCC[C@H]2C[C@H](NCc3ccc(F)cc3F)CC[C@]23CCCN13 | 1
COc1cccc(C(=O)NCCS(=O)(=O)NCc2ccc(Cl)cc2)c1 | -1
O=C(NCc1cc(C(F)(F)F)ccc1Cl)c1cccc2c1C(=O)c1ccc(N3CCOCC3)cc1S2(=O)=O | 0
c1ccc([C@H]2CNCCN2CCc2cccc3ccccc23)cc1 | 4
Cc1c(NC(=O)CN2C(=O)c3ccc([N+](=O)[O-])cc3C2=O)c(=O)n(-c2ccccc2)n1C | -2
CN(Cc1ccco1)S(=O)(=O)c1ccc2c(c1)CCN2C(=O)CC(C)(C)C | -1
O=Cc1ccc(-c2cccc(C(=O)O)c2)o1 | 1
SMILES | TbREL1 primary | others
COC(=O)CSc1nnc(-c2ccc(NS(=O)(=O)c3ccc(C)c(C)c3)cc2)o1 | -2
O=C(Nc1ccccc1)N1CCCN(c2ccc(C(F)(F)F)cc2[N+](=O)[O-])CC1 | 0
CC(C)CC(O)(CC(C)C)c1cn(C(=O)N(c2ccccc2)c2ccccc2)nn1 | -1
c1ccc(SCc2cn3cccnc3n2)nc1 | 1
CN(C)CCCN(C(=O)c1ccc(S(=O)(=O)N2CCc3ccccc32)cc1)c1nc2ccc(Cl)cc2s1 | 6
O=c1c2ccc(F)cc2nc2sc(Nc3ccc4c(c3)CCC4)nn12 | 2
COc1ccc(CC(N)c2csc(NC(=O)Nc3cccc(C(F)(F)F)c3)n2)cc1 (centres undefined) | 5
COc1cc(Cn2cc([C@]34C[C@H]5C(=O)N(C)CC(=O)N5[C@H]3N(S(=O)(=O)c3ccccc3)c3ccccc34)c3ccccc32)cc(OC)c1 | -2
COC(CNC(=O)[C@H](Cc1ccccc1)NC(C)(C)C(=O)NC1CCCCC1)OC | 9
C=CCn1c(CCNC(=O)c2ccccc2F)nnc1SCC(=O)Nc1nc(C)cs1 | -1
CCC(=O)Nc1ccc(C(=O)NNC(=O)c2ccccc2)cc1 | 6
COC(=O)C1=C(C)N(Cc2cccc(C(F)(F)F)c2)C(=NCc2cc(OC)c(OC)c(OC)c2)NC1c1ccccc1C(F)(F)F (centres undefined) | 14* | TbREL1 confirm=19*
O=S(=O)(c1ccccc1F)N1CCC(c2nc3ccccc3o2)CC1 | 6
CCOc1ccc(-n2c(SCC(=O)Nc3ccc(S(=O)(=O)Nc4nccs4)cc3)nnc2-c2ccco2)cc1 | 2
COC(=O)C1=C(C)N(Cc2ccccc2)C(=NCc2ccc3c(c2)OCO3)N[C@H]1c1ccccc1 | 9
O=C(N/N=C/c1ccccn1)c1cccs1 | 12* | TbREL1 confirm=6
COc1ccc2[nH]c3c(c2c1)CCN[C@]31C(=O)N(Cc2cn(Cc3ccccc3)nn2)c2ccc(F)cc21 | 4
CC(C)(C)CC(=O)Nc1nnc(SCC(=O)NC2CCCC2)s1 | 1
CN(C(=O)CCn1nnc(-c2cccs2)n1)C1CCCCC1 | -4
O=C(O)C1CC=CCC1C(=O)Nc1cc(Cl)ccc1Cl (centres undefined) | 1
CCOc1ccc(-n2c(SCC(=O)Nc3ccc4c(c3)OCCO4)nnc2-c2ccncc2)cc1 | -1
CCCC[C@H]1C2CC(OC(=O)Nc3ccc(C)cc3)C(C2)[C@H]2CCCCN21 (some centres undefined) | -1
O=C1Cc2cc(S(=O)(=O)N3CCN(c4ccc(C(=O)O)cc4)CC3)ccc2N1 | 4
O=C(NCc1ccc(OC(F)(F)F)cc1)c1cccc2c1C(=O)c1ccc(N3CCCCC3)cc1S2(=O)=O | 5
O=S(=O)(c1ccc(Br)cc1)N1CCN=C1SCc1cccc(F)c1 | 11* | TbREL1 confirm=3
SMILES | TbREL1 primary | others
C=CCNc1nc(NCc2cccc(OC)c2)c2sc(-c3ccccc3)cc2n1 | 2
Cn1c(SCC(=O)Nc2ccc(C(=O)O)cc2)nnc1-c1ccccn1 | 0
Clc1cc(Cl)cc(CNC2CCC23CCCCC3)c1 (centres undefined) | -2
Cc1c(C(=O)NCc2ccccc2C(F)(F)F)sc(=O)n1Cc1cccc(C(F)(F)F)c1 | 2
Cc1ccc(-c2cc(-c3nnc(SCC(=O)N4c5ccccc5Sc5ccc(Cl)cc54)n3N)[nH]n2)cc1 | 2
CC(=O)Nc1ccccc1NC(=O)COc1cccc2ccccc12 | 0
CC(C)CNC(=O)OCc1cn(Cc2cc(F)ccc2F)nn1 | 7
Cc1ccc(S(=O)(=O)N(CCc2ccccc2)CC(=O)N2CCOCC2)cc1 | -3
COC(=O)[C@]12C[C@H](CC(=O)NCc3ccccc3)C(=O)N(Cc3cccc4ccccc34)C1=C[C@H](COCc1ccccc1)O[C@@H]2C | -1
CCOc1ccc(C=Nn2c(-c3ccc(F)cc3)n[nH]c2=S)cc1 | -3
S=C(Nc1ccccc1Cl)OCCN1CCCC12CCC(c1ccccc1)CC2 (centres undefined) | 0
C[c-]1[c-](C)[c-](C)[c-](C)[c-]1C.[Fe].c1cc2nccc(N3CCCC3)[c-]2c1 (centres undefined) | 14* | TbREL1 confirm=16*!
N#Cc1cccc(OCCCN2CCC(C(O)(c3ccccc3)c3ccccc3)CC2)c1 | 15* | TbREL1 confirm=7
Cc1ccc(CN[C@@H]2CC[C@@]34CCCN3C(=O)CCC[C@H]4C2)cc1 | 4
CC(C)c1cc(C(=O)NCCc2ccccc2)no1 | 11* | TbREL1 confirm=1
CNC(=O)CCc1nc(-c2ccc(C(C)C)cc2)no1 | -3
O=C(Nc1ccc(C(O)(C(F)(F)F)C(F)(F)F)cc1)c1ccc(F)cc1F | 2
O=C(NCCc1nc2ccccc2n1CCOc1cc(F)ccc1F)C1CCCCC1 | 2
NC(=O)/C(=N\O)c1ccccc1 | 0
Cc1ccccc1NCC(=O)N/N=C/c1ccc[nH]1 | 2
C[C@@H](NCCCn1cnc2c(OCc3ccccc3)ncnc21)c1cccc2ccccc12 | 13* | TbREL1 confirm=13*

Screens as filed in PubChem BioAssay.
